According to PubChem BioAssay:
A number with no mark means an inactive call. Where a call stands in place of a potency, no number is given. For some assays here: Potency and affinity values are given separately. The source made the active and inactive calls. Unless noted, the rule behind the calls is not given here.

What was measured:
[1] = antimalarial activity against Dd2 strain (AID 2302;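 active = growth inhibition above 50% at the single 2 µM test dose, taken to imply half-maximal potency below 2 µM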); details: P. falciparum Dd2 in RBCs, LDH growth readout, 72 h; at 2 µM; active compounds read high
[2] = HepG2 cytotoxicity, primary screen, cytotoxicity control for P. falciparum antimalarial project, cell-based, ATP luminescence (AID 2303;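 active = inhibition above 50%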); details: HepG2 viability, 24-48 h, at 10 µM, active compounds read high
[3] = molecular target: L-lactate dehydrogenase (Plasmodium falciparum (isolate CDC / Honduras)) (UniProt Q27743); experiment: PfLDH activity inhibition – cell lysate, 3D7 strain, counter-screen for P. falciparum growth inhibition project (AID 2304); details: P. falciparum 3D7 crude extract, LDH APAD/NBT absorbance; at 2 µM; active compounds read high
Sequence of L-lactate dehydrogenase (Plasmodium falciparum (isolate CDC / Honduras)) (Q27743 whole entry, looked up): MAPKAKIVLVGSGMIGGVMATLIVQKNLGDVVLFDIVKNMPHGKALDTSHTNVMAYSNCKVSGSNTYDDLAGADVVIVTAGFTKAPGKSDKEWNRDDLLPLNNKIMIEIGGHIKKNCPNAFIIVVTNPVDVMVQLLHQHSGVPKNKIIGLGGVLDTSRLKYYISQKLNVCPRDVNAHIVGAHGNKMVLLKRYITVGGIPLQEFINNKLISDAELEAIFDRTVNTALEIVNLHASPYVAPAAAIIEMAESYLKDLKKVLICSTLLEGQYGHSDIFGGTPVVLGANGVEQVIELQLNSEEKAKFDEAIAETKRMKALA

[4] = inhibition of 3D7 malaria parasite growth – strain 3D7 (AID 2306); details: P. falciparum 3D7 erythrocytic growth, LDH absorbance, 72 h; at 2 µM; active compounds read high
[5] = molecular target: Calcium-dependent protein kinase 1 (Plasmodium falciparum (isolate 3D7)) (UniProt P62344); experiment: PfCDPK1 kinase inhibitors, biochemical, TCAMS library (AID 1159585; cut-off not given, nearly all actives have IC50 up to about 0.98 µM;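 note: inhibitors leave more ATP so luminescence rises with inhibition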); details: recombinant PfCDPK1, Kinase-Glo ATP depletion luminescence
Sequence of Calcium-dependent protein kinase 1 (Plasmodium falciparum (isolate 3D7)) (P62344 whole entry, looked up): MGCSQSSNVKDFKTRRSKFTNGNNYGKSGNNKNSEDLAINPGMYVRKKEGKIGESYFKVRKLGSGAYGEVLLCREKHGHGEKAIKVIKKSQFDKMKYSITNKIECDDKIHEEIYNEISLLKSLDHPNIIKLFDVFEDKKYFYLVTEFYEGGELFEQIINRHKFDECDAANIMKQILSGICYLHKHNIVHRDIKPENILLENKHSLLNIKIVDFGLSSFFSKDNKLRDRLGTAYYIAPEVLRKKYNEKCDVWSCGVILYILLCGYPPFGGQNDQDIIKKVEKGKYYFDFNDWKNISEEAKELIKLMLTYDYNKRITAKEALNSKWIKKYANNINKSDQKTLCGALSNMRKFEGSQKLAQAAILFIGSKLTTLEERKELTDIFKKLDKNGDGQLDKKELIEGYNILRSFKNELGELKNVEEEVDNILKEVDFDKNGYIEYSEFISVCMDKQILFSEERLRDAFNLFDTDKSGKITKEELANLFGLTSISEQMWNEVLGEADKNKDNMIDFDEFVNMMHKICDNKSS

[6] = molecular target: Plasmodium falciparum protein kinase 6 (PK6, PF3D7_1337100) (UniProt Q8IDW1); experiment: PfPK6 kinase inhibitors, biochemical, TCAMS library (AID 1159586); details: recombinant PfPK6, Kinase-Glo ATP depletion luminescence
Sequence of Plasmodium falciparum protein kinase 6 (PK6, PF3D7_1337100) (Q8IDW1 1-305): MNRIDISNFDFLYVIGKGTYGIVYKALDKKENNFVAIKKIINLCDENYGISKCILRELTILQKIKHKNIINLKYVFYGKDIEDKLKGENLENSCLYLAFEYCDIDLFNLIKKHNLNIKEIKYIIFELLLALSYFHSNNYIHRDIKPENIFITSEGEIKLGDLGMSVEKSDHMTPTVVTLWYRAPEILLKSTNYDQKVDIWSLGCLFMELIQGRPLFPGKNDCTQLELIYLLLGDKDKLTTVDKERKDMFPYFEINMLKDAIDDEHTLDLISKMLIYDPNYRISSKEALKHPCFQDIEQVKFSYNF

[7] = molecular target: Protein kinase 7 (PK7), Plasmodium falciparum 3D7 (PF3D7_0213400) (UniProt Q7YTF7); experiment: inhibition of Plasmodium PK7 catalytic activity – biochemical, TCAMS antimalarial set, Kinase-Glo luminescence (AID 1159587); details: recombinant PfPK7, Kinase-Glo ATP depletion luminescence
Sequence of Protein kinase 7 (PK7), Plasmodium falciparum 3D7 (PF3D7_0213400) (Q7YTF7 1-343): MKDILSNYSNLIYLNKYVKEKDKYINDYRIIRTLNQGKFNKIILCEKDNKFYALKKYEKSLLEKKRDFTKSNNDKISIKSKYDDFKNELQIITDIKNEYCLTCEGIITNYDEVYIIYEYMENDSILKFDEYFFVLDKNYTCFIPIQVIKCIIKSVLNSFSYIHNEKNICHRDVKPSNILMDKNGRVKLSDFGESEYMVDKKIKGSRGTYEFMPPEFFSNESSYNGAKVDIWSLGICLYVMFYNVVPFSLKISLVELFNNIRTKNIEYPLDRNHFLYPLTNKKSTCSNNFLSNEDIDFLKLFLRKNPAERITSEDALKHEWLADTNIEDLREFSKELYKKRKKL

[8] = molecular target: Calcium-dependent protein kinase 4 (Plasmodium falciparum (isolate 3D7)) (UniProt Q8IBS5); experiment: PfCDPK4 kinase inhibitors, biochemical, TCAMS library (AID 1159588; cut-off not given, nearly all actives have IC50 up to about 0.91 µM); details: recombinant PfCDPK4, Kinase-Glo ATP depletion luminescence
Sequence of Calcium-dependent protein kinase 4 (Plasmodium falciparum (isolate 3D7)) (Q8IBS5 whole entry, looked up): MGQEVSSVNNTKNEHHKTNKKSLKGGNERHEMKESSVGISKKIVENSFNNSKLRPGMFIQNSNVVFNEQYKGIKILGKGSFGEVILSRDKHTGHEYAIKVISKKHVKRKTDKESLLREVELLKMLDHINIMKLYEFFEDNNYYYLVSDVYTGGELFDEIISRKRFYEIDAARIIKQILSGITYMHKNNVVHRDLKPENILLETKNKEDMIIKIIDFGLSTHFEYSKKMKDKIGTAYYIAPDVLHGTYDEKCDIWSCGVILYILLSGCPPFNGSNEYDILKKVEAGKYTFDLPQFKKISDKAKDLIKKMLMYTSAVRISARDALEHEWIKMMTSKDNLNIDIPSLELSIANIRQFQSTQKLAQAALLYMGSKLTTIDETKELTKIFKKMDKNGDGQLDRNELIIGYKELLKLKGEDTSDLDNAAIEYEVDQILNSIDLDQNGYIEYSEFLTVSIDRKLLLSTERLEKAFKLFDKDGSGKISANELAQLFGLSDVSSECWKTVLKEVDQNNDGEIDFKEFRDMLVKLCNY

Row | SMILES | growth inhibition [1] | inhibition [2] | inhibition [3] [%] | growth inhibition [4] | outcome [5] | outcome [6] | outcome [7] | outcome [8]
1 | Cc1cc(NC(=O)[C@H](CC2CCCCC2)Nc2ccc(C#N)c3ccccc23)ccc1F | 99% (active) | 21% | -6 | 102% (active) | inactive | inactive | inactive | inactive
2 | CCOc1ccc(C(C)NC(=O)C2COc3ccccc3O2)cc1OCC (stereo not given) | 100% (active) | -4% | 1 | 101% (active) | inactive | inactive | inactive | inactive
3 | CCCCCn1c(Sc2ccc(C#N)c([N+](=O)[O-])c2)nnc1-c1ccccc1 | 15% | 22% | -2 | 93% (active) | inactive | inactive | inactive | inactive
4 | Cc1cc2nc(-c3cccc(C(=O)NC4CCN(Cc5ccccc5)CC4)c3)[nH]c2cc1C | 13% | 32% | 2 | 101% (active) | inactive | inactive | inactive | inactive
5 | O=C(c1cccc(-c2ccc(-c3nc4ccc(F)cc4[nH]3)s2)c1)N1CCCCC1CN1CCC(O)C1 (stereo not given) | 85% (active) | 23% | 2 | 101% (active) | inactive | inactive | inactive | inactive
6 | Cc1ccc(NC(=O)NC2CCN(CCCCCNC(=O)/C=C/c3ccc(Cl)c(Cl)c3)CC2)cc1 | 19% | 41% | -2 | 102% (active) | inactive | inactive | inactive | inactive
7 | O=C(Nc1cccc(-c2ccc(-c3nc4ccccc4[nH]3)cc2)c1)c1csnn1 | 21% | 31% | 0 | 91% (active) | inactive | inactive | inactive | inactive
8 | CC(C)C[C@H](NC(=O)c1ccc(OCCN2CCOCC2)cc1)C(=O)N[C@H](/C=N/NC(=O)c1ccccc1)CCc1ccccc1 | 90% (active) | 17% | -3 | 98% (active) | inactive | inactive | inactive | inactive
9 | Cn1ccnc1CCC(=O)Nc1ccc(Cl)cc1C(=O)Nc1ccc(Cl)cc1 | 3% | 28% | 4 | 92% (active) | inactive | inactive | inactive | inactive
10 | NCC1CCCN1Cc1ccc(-c2ccc(-c3nc4ccccc4[nH]3)s2)cc1 (stereo not given) | 97% (active) | 17% | -6 | 98% (active) | inactive | inactive | inactive | inactive
11 | COc1ccc(N2CCN(CCCOc3ccc(NC(=O)c4cc(Cl)cc(Cl)c4)cc3)CC2)c(OC)c1 | 41% | 38% | 2 | 100% (active) | inactive | inactive | inactive | inactive
12 | O=C(NCCCCCN1CCCN(C(=O)Nc2ccc(F)c(C(F)(F)F)c2)CC1)[C@@H]1C[C@H]1c1ccc(Cl)c(Cl)c1 | 1% | 61% (active) | 2 | 90% (active) | inactive | inactive | inactive | inactive
13 | COc1ccc(N2CCN(CCCCNCc3ccc(NC(=O)c4cc(Cl)cc(Cl)c4)cc3)CC2)c(OC)c1 | 99% (active) | 39% | 0 | 100% (active) | inactive | inactive | inactive | inactive
14 | COc1ccc2nccc(N(C)CC3(O)CCN(CCc4ccc5c(c4)NC(=O)CS5)CC3)c2n1 | 67% (active) | 10% | 1 | 91% (active) | inactive | inactive | inactive | inactive
15 | Cc1nc2sccn2c1C(=O)NCCc1ccccc1Cl | 1% | 6% | 3 | 96% (active) | inactive | inactive | inactive | inactive
16 | CCC/C=C/c1c(CNCCCNc2cc(=O)c3ccccc3[nH]2)sc(CC)c1Br | 71% (active) | 8% | -1 | 88% (active) | inactive | inactive | inactive | inactive
17 | CCOc1c(Cl)cc(Cl)cc1CNCCCNc1nc2ccccc2[nH]1 | 1% | 18% | -7 | 94% (active) | inactive | inactive | inactive | inactive
18 | Cn1nccc1C(=O)NCCNCc1ccc(-c2cccc(-c3nc4ccc(C(F)(F)F)cc4[nH]3)c2)cc1 | 99% (active) | 51% (active) | -8 | 101% (active) | inactive | inactive | inactive | inactive
19 | O=C(/C=C/c1ccc(Cl)c(Cl)c1)N1CCC(CN2CCC(c3c[nH]c4ccncc34)CC2)CC1 | 72% (active) | 44% | 0 | 101% (active) | inactive | inactive | inactive | inactive
20 | O=C(O)c1ccc2nc(-c3ccccn3)c(-c3ccccn3)nc2c1 | 18% | 3% | 4 | 97% (active) | inactive | inactive | inactive | inactive

Row | SMILES | growth inhibition [1] | inhibition [2] | inhibition [3] [%] | growth inhibition [4] | outcome [5] | outcome [6] | outcome [7] | outcome [8]
21 | COc1ccc(S(=O)(=O)N(c2cc(Br)cc3c2OCC3)S(=O)(=O)c2ccc(OC)c(N3CCN(C)CC3)c2)cc1N1CCN(C)CC1 | 98% (active) | 67% (active) | -8 | 81% (active) | inactive | inactive | inactive | inactive
22 | Cc1[nH]c(C)c(-c2ccc(Cl)cc2Cl)c(=O)c1Br | 57% (active) | 3% | -4 | 87% (active) | inactive | inactive | inactive | inactive
23 | Nc1c2ccccc2nc2ccc(-c3ccccc3)cc12 | 99% (active) | 100% (active) | 2 | 101% (active) | inactive | inactive | inactive | inactive
24 | CSC1=NC(=Nc2c(C)cccc2C)C2(CCC(C(C)(C)C)CC2)N1c1ccc(O)cc1 (stereo not given) | 93% (active) | 5% | 1 | 97% (active) | inactive | inactive | inactive | inactive
25 | CC(C)C[C@H]1c2[nH]c3ccc(Cl)cc3c2CCN1C(=O)CCc1ccccc1 | 81% (active) | -2% | 6 | 95% (active) | inactive | inactive | inactive | inactive
26 | O=C(Cc1cccnc1)Nc1cccc(-c2cccc(-c3nc4ccc(C(F)(F)F)cc4[nH]3)c2)c1 | 38% | 42% | -7 | 99% (active) | inactive | inactive | inactive | inactive
27 | Cn1ccnc1Sc1ncccc1[N+](=O)[O-] | 2% | 0% | -3 | 96% (active) | inactive | inactive | inactive | inactive
28 | Nc1cccc(CNCc2ccc(-c3cccc(-c4nc5ccccc5[nH]4)c3)cc2)c1 | 78% (active) | 12% | 6 | 103% (active) | inactive | inactive | inactive | inactive
29 | CCC(C)NCC(O)(c1ccc(Cl)cc1)c1ccc(Cl)cc1 (stereo not given) | 76% (active) | 5% | 0 | 95% (active) | inactive | inactive | inactive | inactive
30 | Cc1nc2ccc3ccc(CNc4ccc(C(=O)N[C@@H](CCC(=O)O)C(=O)N[C@@H](Cc5cccs5)C(=O)O)c(F)c4)cc3c2c(=O)[nH]1 | 96% (active) | 43% | 4 | 97% (active) | inactive | inactive | inactive | inactive
31 | O=C(NCCCCCN1CCC(c2c[nH]c3ccccc23)CC1)c1ccc(-c2ccccc2)nc1 | 13% | 43% | 1 | 87% (active) | inactive | inactive | inactive | inactive
32 | CCN(CC)CCCC(C)Nc1c(-c2ccc(Br)cc2)cnc2ccccc12 (stereo not given) | 95% (active) | 7% | -1 | 100% (active) | inactive | inactive | inactive | inactive
33 | Cc1ccc(NC(=O)NC2CCN(c3ccnc4ccccc34)C2)cc1 (stereo not given) | 48% | 7% | 0 | 99% (active) | inactive | inactive | inactive | inactive
34 | CCOC(=O)c1ccc2nc(-c3ccc(C(=O)NC4CCN(Cc5ccccc5)CC4)s3)[nH]c2c1 | 95% (active) | 32% | -2 | 100% (active) | inactive | inactive | inactive | inactive
35 | O=C(Nc1ccc(Cl)cc1)c1cc(Cl)ccc1NC(=O)C1CCc2ccccc2O1 (stereo not given) | 63% (active) | 1% | -1 | 98% (active) | inactive | inactive | inactive | inactive
36 | CN(CC(=O)Nc1ccc(F)cc1)C(=O)c1ccc(-c2ccc(F)cc2)o1 | 84% (active) | 3% | -2 | 89% (active) | inactive | inactive | inactive | inactive
37 | Fc1ccc2nc(-c3cccc(-c4ccc(CN5CCC(CCN6CCCCC6)CC5)cc4)c3)[nH]c2c1 | 100% (active) | 91% (active) | -2 | 101% (active) | inactive | inactive | inactive | inactive
38 | c1ccc2[nH]c(-c3ccc(-c4ccc(CN5CCCCC5)cc4)cc3)nc2c1 | 100% (active) | 27% | 2 | 99% (active) | inactive | inactive | inactive | inactive
39 | COc1ccc(CSC2CCCCC23NC(=S)NC3=S)cc1 (stereo not given) | -3% | -5% | -1 | 97% (active) | inactive | inactive | inactive | inactive
40 | Cc1ccccc1OCC(O)CN1CCC(C2CCN(CC(O)COc3ccccc3C)CC2)CC1 (stereo not given) | 51% (active) | 12% | -4 | 100% (active) | inactive | inactive | inactive | inactive
